# RORgamma inh = qHTS for inhibitors of ROR gamma transcriptional activity; 310,000 tested, 5.4% active; Potency, µM (doses to about 53.6 µM), for the others: top-dose activity change, negative = inhibition, most hits filed as inhibitors; Nuclear receptor ROR-gamma (Mus musculus), P51450; Drosophila S2 Gal4-RORgamma UAS-luciferase reporter, 20 h; note: potency is the fitted concentration of half-maximal effect; nearly all actives have a fitted effect of over 60% in size
# Target sequence (P51450 whole entry, looked up, the tested form may be a part): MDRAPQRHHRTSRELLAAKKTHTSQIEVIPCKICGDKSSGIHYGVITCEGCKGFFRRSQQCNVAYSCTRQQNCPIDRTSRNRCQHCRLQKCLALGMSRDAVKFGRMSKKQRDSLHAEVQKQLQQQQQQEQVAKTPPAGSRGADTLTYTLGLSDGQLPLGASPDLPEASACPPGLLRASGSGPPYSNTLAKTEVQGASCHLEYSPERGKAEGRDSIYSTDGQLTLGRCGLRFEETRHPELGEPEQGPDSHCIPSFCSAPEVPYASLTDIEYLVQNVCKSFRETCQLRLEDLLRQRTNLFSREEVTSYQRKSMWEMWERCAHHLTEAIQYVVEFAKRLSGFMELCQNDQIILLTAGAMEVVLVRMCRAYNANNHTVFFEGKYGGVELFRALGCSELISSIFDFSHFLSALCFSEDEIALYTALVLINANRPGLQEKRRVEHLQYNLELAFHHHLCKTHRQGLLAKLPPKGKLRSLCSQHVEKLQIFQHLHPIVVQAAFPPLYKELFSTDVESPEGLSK
#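 Luciferase reporter read in Schneider cells carrying Gal4-RORγ (mouse) and UAS-Photinus luciferase; cells given compound 1 h before 700 uM copper sulfate induction, then incubated 20 h at ambient temperature.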
# IL-1B inflam inh = qHTS for Inhibitors of Inflammasome Signaling: IL-1-beta AlphaLISA Primary Screen; activity change, % at 57.5 µM; THP-1 LPS/ATP IL-1B secretion, AlphaLISA, 16 h; active compounds read low; 360,000 tested, 4.7% active; in the data active = activity change below about -50%; inconclusive = mostly about -30% to -49%
#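 THP-1 cells pretreated 1 hr with compounds (up to 57.5 uM final), then stimulated with LPS (250 ng/mL final) plus ATP (1.25 mM final); secreted IL-1B measured by AlphaLISA after 16 hr, decreased signal indicating inhibition.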
# Gal4-VP16 FLuc = VP16 counterscreen qHTS for inhibitors of ROR gamma transcriptional activity; Drosophila S2 Gal4-VP16 UAS-luciferase, luminescence, 20 h; AID 2546, 2010; 310,000 tested, 3.5% active; Potency, µM (doses to about 53.6 µM), for inactives: at the top dose activity, negative = inhibition, hits mostly inhibitors;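 note: Gal4-VP16 expression switched on by copper sulfate through the metallothionein promoter; potency is the fitted concentration of half-maximal effect; nearly all actives have a fitted effect of over 50% in size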
# ELG1 repair inh = qHTS screen for small molecules that inhibit ELG1-dependent DNA repair in human embryonic kidney (HEK293T) cells expressing luciferase-tagged ELG1. 330,000 tested, 2.3% active. HEK293T ELG1-luciferase reporter, luminescence, 16 h; DNA damage induced by 5-fluorouridine. Potency, µM (highest dose often 46.1 µM), for inactives: at the top dose activity change, negative = inhibition, usual class: inhibitors; note: potency is the fitted concentration of half-maximal effect; nearly all actives have a fitted effect of over 55% in size
#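 DMSO vehicle served as the neutral condition. Each well held 2,000 cells given 5-fluorouridine plus compound; after 16 hr at 37 °C/5% CO2, ONE-Glo was added and luciferase measured 30 min later.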
# DT40 TDP1 CPT = qHTS for Inhibitors of human tyrosyl-DNA phosphodiesterase 1 (TDP1): qHTS in cells in presence of CPT. chicken DT40 Tdp1-/-;hTDP1 cells + 20 nM CPT, ATP luminescence, 48 h. Potency, µM (series often up to 46.2 µM), for the others: top-dose activity change, negative = growth inhibition, most hits filed as inhibitors. 420,000 tested, 12% active. AID 686979, 2013; note: potency is the fitted concentration of half-maximal effect; nearly all actives have a fitted effect of over 55% in size
#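 Chicken DT40 Tdp1-/- cells complemented with human TDP1, 400 cells/well, exposed to compounds plus 20 nM camptothecin for at least 48 h at 37 C; viability read as ATP content by CellTiter-Glo luminescence.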
# DT40 TDP1 no CPT = qHTS for Inhibitors of human tyrosyl-DNA phosphodiesterase 1 (TDP1): qHTS in cells in absence of CPT; DT40 Tdp1-/- hTDP1 cells, no CPT, ATP luminescence, 48 h; Potency, µM (doses to about 46.2 µM), for the others: top-dose activity change, negative = growth inhibition, most hits filed as inhibitors; 420,000 tested, 15% active; note: potency is the fitted concentration of half-maximal effect; nearly all actives have a fitted effect of over 55% in size
#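 A cellular qHTS used chicken DT40 cells lacking endogenous Tdp1 but carrying stably transfected human TDP1. Compounds were applied without camptothecin, and cell growth kinetics were judged by ATP-dependent luminescence after ≥48 hr.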
# An asterisk follows results filed as active; ? = inconclusive; / = not tested or not shown; ! = a repeat was not active. A selection: hits, their analogues and other compounds. The true share with any hit is near 21%. Unless noted, calls come from the whole dose curve; as a rule, active = well fitted curve in the direction sought with a large enough effect; inconclusive = small, poorly fitted or top-dose-only effect, or another doubt; inactive = no such curve, though single readings can be large; an effect the other way counts as inactive or inconclusive. % is set by controls: 0 for no effect and ±100 for the full control effect.
SMILES,RORgamma inh,IL-1B inflam inh,Gal4-VP16 FLuc,ELG1 repair inh,DT40 TDP1 CPT,DT40 TDP1 no CPT
Cc1cnccc1CN(C)Cc1nc(Cc2ccccc2Cl)no1,?,-9,?,-12%,18µM*,15µM*
CCOC(=O)c1ccc(S(=O)(=O)N2CCN(C(=O)c3cc(=O)c4ccccc4o3)CC2)cc1,12%,-116*,-3%,?,0%,-6%
COCC(C)Nc1ncnc2c1cnn2-c1ccc(Cl)cc1 (stereo unspecified),-13%,-57*,-20%,/,?,?
Cc1ccccc1N1CCN(CCN2C(=O)CC(=C3c4ccccc4-c4ccccc43)C2=O)CC1,/,0,/,/,-29%,-28%
Cc1ccc2[nH]c(C(=O)N/N=C/c3ccccc3C(=O)O)c(-c3ccccc3)c2c1,15%,18,-3%,?,11%,2%
Cc1ccc(C)c(N2CCN(C(=O)CCn3c(=S)[nH]c4cc5c(cc4c3=O)OCO5)CC2)c1,?,59,-3%,7%,?,?
CCOc1ccc(S(=O)(=O)Nc2cccc(OC)c2)cc1,-31%,36,18µM*,?,?,?
Cc1cccc(NC(=S)N(CCCN2CCCC2)Cc2cccn2Cc2ccc(Cl)cc2)c1,?,-87*,?,-11%,?,16µM*
Cc1cnn(Cc2ccccc2)c1N,5%,26,-6%,28%,-7%,12%
N#Cc1c(-c2cccnc2)c2c([nH]c1=S)CCCC2,11µM*,27,-26%,23%,-10%,-18%
Cc1ccccc1CC(=O)Nc1ccc(C(=O)N2CCCC2)cc1,/,-2,/,?,0%,2%
O=C(NNc1ccccc1)C(=O)NNS(=O)(=O)c1ccc(CCCl)cc1,26%,38,-5%,6.5µM*,-10%,-11%
CCOC(=O)N1CCN(c2nc3ccc(C(=O)c4ccccc4)cc3n3cnnc23)CC1,17%,-11,2%,?,?,?
CC(C)OCCCNC(=O)CN1CCN(Cc2ccccc2Cl)C1=O,8%,9,-3%,-11%,?,18µM*
C[C@@H](C(=O)Nc1cc(C(F)(F)F)ccc1N1CCOCC1)N1C(=O)C2CC=CCC2C1=O (stereo partly specified),/,1,/,/,-1%,-1%
CN(C)CCCOc1c2ccccc2n(Cc2ccccc2)[n+]1[O-],4%,/,0%,/,/,/
C=C(C)CNC(=S)N=Nc1c(O)[nH]c2ccc([N+](=O)[O-])cc12,2.5µM*,12,13µM*,?,4.1µM*,4.6µM*
CCC1Oc2ccc(C)cc2N(CC(=O)NCc2ccco2)C1=O (stereo unspecified),2%,-2,-1%,?,-26%,?
Cc1cc(C)n2nc(C(=O)OCC(=O)NCc3ccc(Cl)cc3)nc2n1,/,34,/,13%,0%,11%
O=C(O)CCn1c(=O)c2cccn2c2cccnc21,/,/,/,/,-7%,0%
CCc1nc(N2CCN(C(=O)c3ccco3)CC2)c2c3c(sc2n1)CCCC3,-12%,-20,-13%,?,?,?
S=c1[nH]nc(-c2ccco2)n1/N=C/C=C/c1ccccc1,2.5µM*,13,?,1%,5%,?
Cc1ccc(S(=O)(=O)N(C)c2ccc(OC(C)C(=O)N(C)c3ccccc3)cc2)cc1 (stereo unspecified),/,6,/,?,15µM*,18µM*
O=C(CC1C[C@H](C(=O)N2CCOCC2)[C@@]2(CCC3CCCC3)c3[nH]c4ccccc4c3CCN2C1=O)NCCc1ccccn1 (stereo partly specified),/,0,/,3%,21µM*,?
CCOc1ccc(C(=O)N2CCc3ccccc32)cc1,-10%,8,14%,?,-29%,-20%
